Source: PubChem BioAssay (NCATS)
Results filed as inconclusive are left out. A call without a number means that no potency is given here. The source made the active and inactive calls. Calls come from the whole dose curve; as a rule, active = well fitted inhibition curve with a large enough effect; inconclusive = small, poorly fitted or top-dose-only effect; inactive = flat fitted curve, though single readings scatter.

Each compound was assayed against Phospholipid hydroperoxide glutathione peroxidase GPX4 (Homo sapiens) (UniProt P36969) (assay: Primary qHTS Assay for Inhibitors of Recombinant Selenoprotein Glutathione Peroxidase 4 (GPX4) (AID 1845192; note: nearly all actives have a fitted effect of over 65% in size)). Conditions: recombinant GPX4, GR-coupled NADPH fluorescence, 15 min; series mostly up to 50 µM; activity change, negative = inhibition: at the top concentration.
Chain of Phospholipid hydroperoxide glutathione peroxidase GPX4 (Homo sapiens) (P36969 whole entry, looked up): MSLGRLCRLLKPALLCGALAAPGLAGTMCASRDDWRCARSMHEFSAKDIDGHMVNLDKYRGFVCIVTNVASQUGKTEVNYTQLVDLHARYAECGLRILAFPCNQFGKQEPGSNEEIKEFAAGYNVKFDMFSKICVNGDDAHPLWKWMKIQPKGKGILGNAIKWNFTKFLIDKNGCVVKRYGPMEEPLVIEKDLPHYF
Source text: Assay Provider: Elias S.J. Arner MD PhD.
Department of Medical Biochemistry and Biophysics
Karolinska Institutet, Solna, Stockholm, Sweden
Selenoprotein glutathione peroxidases (GPX), like the ubiquitously expressed GPX1 and the ferroptosis modulator GPX4, enact their antioxidant activities by reducing hydroperoxides using glutathione. […] GPX1 and GPX4 inhibitors have thus shown promise as anti-cancer agents. Existing inhibitors are often promiscuous, or modulate GPX activity only indirectly, so novel direct inhibitors identified through screening against GPX1 and GPX4 could be valuable. Here, we developed optimized glutathione reductase (GR)-coupled GPX assays for the biochemical high-throughput screen (HTS) of almost 12,000 compounds with known mechanisms of action. Initial hits were triaged using a GR counter-screen, assessed for isoform specificity using a separate GPX2 assay, and were assessed for general selenocysteine-targeting activity using a thioredoxin reductase (TXNRD1) assay. With this suite of assays, we identified novel GPX1/GPX2- and GPX4-specific inhibitors and can here present a validated pipeline for future discovery research for selenoprotein-targeting agents.
SEQUENCE No. (e.g., 1, 2, 3, etc.); […] (e.g., Cells, Incubation, Reagent, etc.); VALUE; DESCRIPTION.
1; Reagent 1; 3 uL; 333.33 nM GPx4 enzyme or no enzyme control in 1536-well, black, solid Greiner assay plate.
2; Compound; 25 nL; Kalypsis pin tool (Wako USA) equipped with a 1536-well pin head.
3; Incubation; 30 min; room temperature.
4; Reagent 2; 1 uL; 500 nM GR, 5 mM GSH, 2.5 mM NADPH solution
5; Reagent 3; 1 uL; 2.5 mM CHP in 50% EtOH.
6; Detection; Fluorescence; ViewLux microplate reader, excitation 340 nm and emission 450 nm.
7; Incubation; 15 min; room temperature.
8; Detection; Fluorescence; ViewLux microplate reader, excitation 340 nm and emission 450 nm.
NOTES (numbers refer to Sequence numbers above)
1. 3 µL of 333.33 nM GPX4 and 0.016% BSA in assay buffer (50 mM Tris-HCl, 2 mM EDTA (pH 7.5), 150 mM NaCl) was added to columns 3-48 of 1536-well plates using a BioRAPTR Flying Reagent Dispenser (Let's Go Robotics (LGR), Carlsbad, CA). A no-enzyme control (0.01% BSA in TES assay buffer) was added to columns 1-2.
2. 25 nL, library and DMSO controls were added to each well with a pin tool (Kalypsys).
3. The assay plates were incubated for 30 minutes at room temperature.
4. 1 µL of master mix (500 nM glutathione reductase (GR), 5 mM reduced glutathione (GSH), 2.5 mM NADPH in assay buffer) was added.
5. 1 µL of cumene hydroperoxide (CHP) ([2.5 mM] in 50% EtOH) was then added within 5 minutes to initiate the reaction. Final concentrations were: 200 nM GPX4, 1 mM GSH, 0.5 mM CHP, 0.5 mM NADPH, 100 nM GR, 0.01% BSA.
6. Initial fluorescence readout (t=0) at 340/450 nm was measured using a ViewLux multimodal detector (PerkinElmer, Waltham, MA).
8. Endpoint fluorescence readout (t=15) at 340/450 nm was measured 15 min after room temperature incubation.
Potency is the fitted concentration of half-maximal effect.

Question: `Cc1nn(-c2ccccc2)c(C)c1/C=N/N1CCN(Cc2ccccc2)CC1` was tested. Which Potency did it give?
Answer: Its Potency is “inactive”.

Question: For `CC(Oc1c(Cl)cccc1Cl)C1=NCCN1` (stereo not given), which “outcome” value is on record?
Answer: The value was “inactive”.

Question: For `CC(=O)/C=C/C=C1/C2CCC(C2)C1(C)C` (stereo not given), which “outcome” value is on record?
Answer: The value was “inactive”.

Question: `O=C(O)Cc1ccccc1Oc1ccc(Cl)cc1Cl` was tested. Which “activity change, negative = inhibition” value did it give?
Answer: Its value is 1.31% (inactive).

Question: For `CC[C@@]1(O)C(=O)OCc2c1cc1n(c2=O)Cc2c-1nc1ccccc1c2/C=N/OC(C)(C)C`, which Potency is on record?
Answer: Its Potency is 12.6 µM (active).

Question: With `CC[N+](CC)(CC)CCOC(=O)C(C1CCCC1)C1CCCC1` as the compound, how does the “activity change, negative = inhibition” value read?
Answer: Its value is -38.1% (inactive).

Question: `CCN(CC)CC(=O)OCC(=O)[C@@]1(O)CC[C@H]2[C@@H]3CCC4=CC(=O)CC[C@]4(C)[C@H]3[C@@H](O)C[C@@]21C` was tested. Which “outcome” value did it give?
Answer: Its value is “inactive”.

Question: How did the “activity change, negative = inhibition” value turn out when `CCCCCCCCCCCCCCCC[N+](C)(C)Cc1ccccc1` was run?
Answer: The value was -22.1% (inactive).

Question: How did the “outcome” value turn out when `O=[N+]([O-])c1nccn1CO[C@@H](CO)[C@H](O)CO` was run?
Answer: Its value is “inactive”.

Question: With `C[C@H](CN1CCCC1)C(=O)c1ccc(C(F)(F)F)cc1` as the compound, how does the “activity change, negative = inhibition” value read?
Answer: Its value is -3.13% (inactive).

Question: For `CC(=O)[C@H]1CC[C@H]2[C@@H]3C=CC4=CC(=O)CC[C@@]4(C)[C@@H]3CC[C@]12C`, which Potency is on record?
Answer: Its Potency is “inactive”.

Question: How did the “activity change, negative = inhibition” value turn out when `CCC(=O)O[C@H]1[C@H](O[C@@H]2[C@@H](C)[C@H](O[C@H]3C[C@@](C)(OC)[C@@H](O)[C@H](C)O3)[C@@H](C)C(=O)O[C@H](CC)[C@@](C)(O)[C@H](O)[C@@H](C)C(=O)[C@H](C)C[C@@]2(C)O)O[C@H](C)C[C@@H]1N(C)C` was run?
Answer: The value was 3.15% (inactive).

Question: With `CN(C)c1cc2c(Nc3ccc4c(cnn4Cc4ccccc4)c3)ncnc2cn1` as the compound, how does the Potency read?
Answer: Its Potency is “inactive”.

Question: For `C[N+]1(C)CCC(OC(=O)C(O)(c2ccccc2)C2CCCC2)C1` (stereo not given), which “outcome” value is on record?
Answer: The value was “inactive”.

Question: Which “outcome” value does the source give for `Cc1ccc(C(C)OC(=O)C2(C)CCC(C(=O)O)C2(C)C)cc1` (stereo not given) here?
Answer: Its value is “inactive”.

Question: Which “outcome” value does the source give for `CCOC(=O)NNc1ccc(N(CC)CC(C)O)nn1` (stereo not given) here?
Answer: Its value is “inactive”.

Question: With `Cc1cccc(N(C)C(=S)Oc2ccc3c(c2)CCC3)c1` as the compound, how does the “outcome” value read?
Answer: Its value is “inactive”.

Question: With `OC1(c2ccc(Cl)c(C(F)(F)F)c2)CCN(CCCC(c2ccc(F)cc2)c2ccc(F)cc2)CC1` as the compound, how does the “activity change, negative = inhibition” value read?
Answer: The value was -11.5% (inactive).

Question: How did the “outcome” value turn out when `CCCCN(CCN(CCCC)C(=O)N1CCOCC1)C(=O)N1CCOCC1` was run?
Answer: The value was “inactive”.

Question: For `CC1(C)S[C@@H]2[C@H](NC(=O)C(c3ccccc3)S(=O)(=O)O)C(=O)N2[C@H]1C(=O)O` (stereo not given in full), which “outcome” value is on record?
Answer: Its value is “inactive”.

Question: With `NS(=O)(=O)c1cc2c(cc1Cl)CN(C1CCCCC1)C2=O` as the compound, how does the “outcome” value read?
Answer: Its value is “inactive”.

Question: `Nc1ccc2cc3ccc(N)cc3nc2c1` was tested. Which “outcome” value did it give?
Answer: The value was “inactive”.

Question: How did the “activity change, negative = inhibition” value turn out when `Cc1ccc(O)cc1` was run?
Answer: The value was -1.13% (inactive).

Question: Which Potency does the source give for `O=C1NC(=O)/C(=C/c2ccc3c(c2)OC(F)(F)O3)S1` here?
Answer: Its Potency is “inactive”.

Question: `CC(=O)O[C@@H]1CC2C3CCc4cc(OC(=O)c5ccccc5)ccc4C3CCC2(C)[C@H]1OC(C)=O` (stereo not given in full) was tested. Which “outcome” value did it give?
Answer: Its value is “inactive”.

Question: How did the “activity change, negative = inhibition” value turn out when `Cn1cnc2c(NCc3ccccc3)nc(NCCO)nc21` was run?
Answer: Its value is -8.65% (inactive).

Question: `CO/N=C(/C(=O)N[C@@H]1C(=O)N2C(C(=O)[O-])=C(C[n+]3ccn4ncccc43)CS[C@H]12)c1nsc(N)n1` was tested. Which Potency did it give?
Answer: Its Potency is 17.8 µM (active).

Question: How did the Potency turn out when `CN1CCCN=C1/C=C/c1cccs1` was run?
Answer: Its Potency is “inactive”.

Question: Which Potency does the source give for `COC(=O)C1=CO[C@@H](O)[C@@H]2C(CO)=CC[C@H]12` here?
Answer: Its Potency is “inactive”.

Question: Which “outcome” value does the source give for `COc1cc(NS(=O)(=O)c2ccc(N)cc2)nc(C)n1` here?
Answer: Its value is “inactive”.

Question: How did the “activity change, negative = inhibition” value turn out when `O=C(COCCOCCOCC(=O)Nc1c(I)cc(I)c(C(=O)O)c1I)Nc1c(I)cc(I)c(C(=O)O)c1I` was run?
Answer: Its value is 3.62% (inactive).

Question: Which “activity change, negative = inhibition” value does the source give for `COc1cccc2c1[C@@H]1CN(CCCCn3c(=O)[nH]c4c(sc5ncc(-c6ccccc6)nc54)c3=O)C[C@@H]1CO2` here?
Answer: The value was 4.31% (inactive).

Question: `O=C1CC[C@H](C(=O)N2CCCCC2)N1` was tested. Which “activity change, negative = inhibition” value did it give?
Answer: Its value is 2.78% (inactive).

Question: Which “activity change, negative = inhibition” value does the source give for `CCCC(=O)O[C@]1(C(=O)CC)CC[C@H]2[C@@H]3CCC4=CC(=O)CC[C@]4(C)[C@H]3[C@@H](O)C[C@@]21C` here?
Answer: The value was -13.7% (inactive).

Question: How did the “activity change, negative = inhibition” value turn out when `CC(=O)OCC(=O)[C@@]1(O)[C@H](OC(C)=O)C[C@H]2[C@@H]3CCC4=CC(=O)C=C[C@]4(C)[C@@]3(F)[C@@H](O)C[C@@]21C` was run?
Answer: Its value is -10.8% (inactive).

Question: With `O=[N+]([O-])c1ccc(-c2nc(-c3ccc(F)cc3)c(-c3ccncc3)[nH]2)cc1` as the compound, how does the Potency read?
Answer: The Potency was “inactive”.

Question: With `C[C@@H](C1=C(CCN(C)C)Cc2ccccc21)c1ccccn1` as the compound, how does the “activity change, negative = inhibition” value read?
Answer: The value was 3.95% (inactive).

Question: With `O=C(C1CCCCC1)N1CC(=O)N2CCCc3ccccc3C2C1` (stereo not given) as the compound, how does the “outcome” value read?
Answer: The value was “inactive”.

Question: For `CCCCCN(CCCOC)C(=O)C(CCC(=O)O)NC(=O)c1ccc(Cl)c(Cl)c1` (stereo not given), which “activity change, negative = inhibition” value is on record?
Answer: Its value is 0.916% (inactive).

Question: `CCN(CC)CCNC(=O)c1ccc(NS(C)(=O)=O)cc1` was tested. Which “activity change, negative = inhibition” value did it give?
Answer: The value was -2.96% (inactive).
